Data as given in PubChem BioAssay AID1963322 (National Center for Advancing Translational Sciences (NCATS), 2024).
Results filed as inconclusive are left out. Active and inactive are the calls of the source. Calls follow the shape of the full dose curve.

These compounds were tested against cAMP-dependent protein kinase catalytic subunit alpha (Homo sapiens) (UniProt P17612) (assay: Protein Kinase A (PKA-HiBiT) SDR gain of signal screen). Conditions: PKA-HiBiT structural dynamics response (SDR), luminescence gain of signal; series mostly up to 32.9 µM; activity change, positive = signal gain: at the top concentration.
From the text: National Center for Advancing Translational Sciences (NCATS),
National Institute of Health (NIH), Maryland
Discovery and optimization of novel protein-binding ligands underlies many of the methods and applications of biology, drug discovery, clinical diagnostics, and environmental toxicology. Assays for detecting the interaction of, for example, a molecule with a macromolecular target also referred to here as the target of interest (TOI) is dependent on a compatible output technology. Depending on the nature and knowledge surrounding the TOI, whether a receptor, enzyme, regulatory subunit or scaffold, or a sequence-defined nucleic acid folded into a complex tertiary structure, assay strategies can vary widely.
Here we exploit ligand-biased changes in the structural dynamics of the target protein to control reporter alpha complementation allowing a non-competitive, non-functional, non-separation measure of ligand-target interaction.
Using a chemical library of >1,200 compounds enriched for scaffolds known to be associated with the inhibition of firefly luciferase (FLuc) activity (PubChem AIDs 2309) we first illustrate and compare the Structural Dynamics Response (SDR) assay vs. the standard functional FLuc enzyme assay (2). Secondly, we show the specificity and sensitivity of the SDR for the Abelson tyrosine kinase (ABL1) compared to the serine/threonine protein kinase A, using an enriched chemical library of 128 compounds selected, in part, for activity annotated with ABL1 kinase activity using the Pharos database (3).
(1) A. S. Dixon et al., NanoLuc Complementation Reporter Optimized for Accurate Measurement of Protein Interactions in Cells. ACS Chem Biol 11, 400-408 (2016).
Chemistry & Biology, 19, 1060 - 1072 (2012).
(3) K. J. Kelleher et al., Pharos 2023: an integrated resource for the understudied human proteome. Nucleic Acids Res 51, D1405-D1416 (2023).
PROTOCOL TABLE (as described by Inglese J, Shamu CE and Guy RK. 2007)
SEQUENCE No. (e.g., 1, 2, 3, etc.); […] (e.g., C. elegans, Compounds, Incubation, Read, etc.); VALUE and DESCRIPTION.
1. Reagent. Dispense 4 uL PKA-N-HiBiT enzyme per well at a final enzyme concentration of 10 nM in buffer into columns 2-48 of four replicate Greiner 1536-well white,solid bottom high base, medium plates per assay. Dispense respective buffer without enzyme at 4 uL/well in column 1 of assay plates using BioRaptr 2.
2. Compounds. Library compounds added at 23 nL/well by pin transfer. DMSO neutral control and H-89 positive control added at 25 nL/well, transfer by Mosquito dispenser.
3. Incubation. Incubate enzyme and compounds at room temperature for 30 min, protect from light.
4. Reagent. (SDR assay) Add 3 uL/well of Nano-Glo HiBiT reagent (Promega) to assay plates.
5. Incubation. (SDR assay) Incubate enzyme solution HiBiT reagent at room temperature for 10 min, protected from light.
6. Detector. (SDR assay) Luminescence measured using CCD-based camera (ViewLux) with settings as follows: Exposure, 1 sec; Gain, High; Speed, Slow; Binning, 2X.

Activity change, positive = signal gain, inactive:
O=C(NCCO)c1cccc(-c2cc(Nc3ccc(OC(F)(F)F)cc3)ncn2)c1 1.64%
COc1ccc(-n2c(C)c([N+](=O)[O-])c3ccc(O)cc32)cc1 4.08%
Cc1ccc(NC(=O)N2CCN(c3nc(N)nc4sc(-c5cccnc5)nc34)CC2)cc1 4.4%
C[C@@H]1CN(CC(=O)Nc2ccc3c(c2)Cc2cccc(-c4cc(=O)cc(N5CCOCC5)o4)c2S3)C[C@H](C)O1 -4.67%
C=CC(=O)Nc1cc2c(Nc3ccc(F)c(Cl)c3)ncnc2cc1OCCCN1CCOCC1 4.93%
Cc1cc(Nc2cc(N3CCN(C)CC3)nc(Sc3ccc(NC(=O)C4CC4)cc3)n2)n[nH]1 -6.42%
CCN(CC)CCOc1ccc(Nc2ncc3cc(-c4c(Cl)cccc4Cl)c(=O)n(C)c3n2)cc1 -49.5%
O=c1c(O)c(-c2ccc(O)c(O)c2)oc2cc(O)cc(O)c12 -2.25%
Cc1ncc(NC(=O)c2ccc(CN3CCN(C)CC3)c(C(F)(F)F)c2)cc1Nc1nccc(-c2cccnc2)n1 8.51%
COc1cc2c(N3CCN(C(=O)Nc4ccc(OC(C)C)cc4)CC3)ncnc2cc1OCCCN1CCCCC1 7.07%
Cc1ccccc1-n1c([C@H](C)Nc2nc(N)nc3nc[nH]c23)nc2cccc(C)c2c1=O 5.87%
CNc1ncc2cc(-c3cc(NC(=O)NCCC(C)(C)C)c(F)cc3C)c(C)nc2n1 2.19%
COc1cc2ncnc(-n3nc(-c4ccccn4)nc3N)c2cc1OC 6.78% [at 16.4 µM]
c1ccc2c(-c3cnn4cc(-c5ccc(N6CCNCC6)cc5)cnc34)ccnc2c1 6.14% [at 3.64 µM]
O=C1CCC(N2C(=O)c3ccccc3C2=O)C(=O)N1 (stereo not given) -9.83%
Cc1ccc(C(=O)Nc2ccc(Oc3cc4cnn(C)c4cc3-c3cn[nH]c3)c(F)c2)c(=O)n1-c1ccc(F)cc1 8.3%
O=C(Nc1ccc(OC(F)(F)F)cc1)c1sccc1NCc1ccnc2ccccc12 10.2%
O=c1cc(N2CCOCC2)nc2c3ccccc3ccn12 2.48%
O=C(Nc1cc(C(F)(F)F)ccc1N1CCCCC1)c1ccncc1 3.42%
Cc1cc(Nc2ncc3c(n2)N(C)C(=O)N(c2cc(NC(=O)c4cccc(C(F)(F)F)c4)ccc2C)C3)n(C)n1 2.14%
Nc1ncnc2c1c(-c1cnc3[nH]ccc3c1)nn2C1CCCC1 13.7%
Cc1cccc(/C=N/Nc2cc(N3CCOCC3)nc(OCCc3ccccn3)n2)c1 -7.95% [at 26.3 µM]
COc1cc2ncnc(Oc3cccc(NC(=O)Nc4cc(C(C)(C)C(F)(F)F)on4)c3)c2cc1OC 1.41%
O=C(NC1CCNCC1)c1[nH]ncc1NC(=O)c1c(Cl)cccc1Cl 1.69%
COc1cc2ncnc(Nc3ccc(F)c(Cl)c3)c2cc1OCCCN1CCOCC1 10%
CNC(=O)c1ccccc1Sc1ccc2c(/C=C/c3ccccn3)n[nH]c2c1 -5.73%
CC(C)CCN1c2nc(Nc3cc(F)c(O)c(F)c3)ncc2N(C)C(=O)C1C (stereo not given) -13.2%
c1ccc(-c2oc3ncnc(NC[C@@H]4CCCO4)c3c2-c2ccccc2)cc1 5.8%
Cc1cc(F)ccc1-c1nc(NC(CO)CO)nc2c1ccc(=O)n2-c1c(F)cccc1F 4.46%
FC(F)(F)c1ccc(/C=C/c2nc(COc3ccc(CCCCn4ccnn4)cc3)co2)cc1 7.11%
CCN1CCN(Cc2ccc(NC(=O)c3ccc(C)c(NC(=O)c4cncc(-c5cccs5)c4)c3)cc2C(F)(F)F)CC1 16.5%
CCCS(=O)(=O)Nc1ccc(F)c(C(=O)c2c[nH]c3ncc(Cl)cc23)c1F 6.54%
O=C1C(c2c(O)[nH]c3ccccc23)=Nc2ccccc21 5.12%
Cc1ccc(C(=O)Nc2ccc(CN3CCN(C)CC3)c(C(F)(F)F)c2)cc1C#Cc1cnc2[nH]ncc2c1 7.29%
Cc1cc(C)c(/C=C2\C(=O)Nc3ccccc32)[nH]1 -43.1%
COc1cc(N2CCC(O)CC2)ccc1Nc1nc(Nc2ccccc2S(=O)(=O)C(C)C)c2[nH]cnc2n1 17.5%

Potency, active:
Cn1cc(-c2[nH]c3cc(NC(=O)[C@H](N)C4CCCCC4)cc4c3c2C=NNC4=O)cn1 600 nM
NC1CCC(Nc2nc(Nc3ccc(C(=O)N4CCCCC4)cc3)c3ncn(-c4cccc(F)c4)c3n2)CC1 (stereo not given) 11500 nM
CN(c1ncccc1CNc1nc(Nc2ccc3c(c2)CC(=O)N3)ncc1C(F)(F)F)S(C)(=O)=O 4410 nM
Cn1ncc(NC(=O)c2nc(-c3c(F)cccc3F)sc2N)c1N1CC[C@@H](N)[C@H](F)CC1 700 nM
